Assays:
Details in all cases: concentration: 1 μM, replicates: in singlicate; n = 1
PIK3CD = system: PIK3CD
PIK3CG = system: PIK3CG
PIK4CB = system: T1, PIK4CB
T1 construct: gene PI4KB

PIKFYVE = system: PIKFYVE
PIM1 = system: PIM1
PIM2 = system: PIM2
PIM3 = system: PIM3
PIP5K1A = system: PIP5K1A
PIP5K1C = system: PIP5K1C
PIP5K2B = system: PIP5K2B
PIP5K2C = system: T2, PIP5K2C
T2 construct: gene PIP4K2C

PKAC-alpha = system: T3, PKAC-alpha
T3 construct: gene PRKACA

PKAC-beta = system: T4, PKAC-beta
T4 construct: gene PRKACB

PKMYT1 = system: PKMYT1
PKN1 = system: PKN1
PKN2 = system: PKN2
PLK1 = system: PLK1
PLK2 = system: PLK2
PLK3 = system: PLK3
PLK4 = system: PLK4
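Also: KINOMEscan kinase panel screen.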

SMILES | %Inh (PIK3CD) | %Inh (PIK3CG) | %Inh (PIK4CB) | %Inh (PIKFYVE) | %Inh (PIM1) | %Inh (PIM2) | %Inh (PIM3) | %Inh (PIP5K1A) | %Inh (PIP5K1C) | %Inh (PIP5K2B) | %Inh (PIP5K2C) | %Inh (PKAC-alpha) | %Inh (PKAC-beta) | %Inh (PKMYT1) | %Inh (PKN1) | %Inh (PKN2) | %Inh (PLK1) | %Inh (PLK2) | %Inh (PLK3) | %Inh (PLK4)
O=C(c1ccc(-c2cc(-c3c[nH]nc3-c3ccccn3)ccn2)cc1)N1CCCC1 [GW792479] | 0% | 0% | 4% | 19% | 100% | 21% | 8% | 0% | 14% | 0% | 97% | 0% | 22% | 0% | 0% | 0% | 0% | 0% | 12% | 0%
Cn1ccc2ncnc(Oc3ccc(NC(=O)Nc4cccnc4)c(Cl)c3)c21 | 8% | 7% | 0% | 0% | 1% | 0% | 0% | 0% | 1% | 35% | 0% | 7% | 0% | 0% | 0% | 0% | 0% | 5% | 11% | 11%
CCc1nc(-c2cccc(N(C)S(=O)(=O)c3ccccc3)c2)c(-c2ccnc(Nc3ccc(N4CCN(C(C)=O)CC4)nc3)n2)s1 [GSK1645895] | 0% | 4% | 10% | 0% | 17% | 0% | 11% | 0% | 0% | 0% | 63% | 0% | 0% | 1% | 34% | 0% | 7% | 0% | 0% | 8%
Cn1cc(-c2ccc3c(c2)CCN3C(=O)Cc2cccc(C(F)(F)F)c2)c2c(N)ncnc21 [GSK2606414] | 0% | 0% | 6% | 0% | 0% | 0% | 0% | 0% | 0% | 0% | 0% | 4% | 6% | 5% | 37% | 0% | 0% | 0% | 0% | 15%
COc1ccc(NC(=O)Nc2ccc(C)c(-c3ccc(C(=O)Nc4ccncc4)cc3)c2)cc1 [GSK1398475] | 0% | 0% | 0% | 0% | 0% | 0% | 3% | 0% | 17% | 0% | 0% | 8% | 0% | 0% | 0% | 0% | 0% | 0% | 0% | 0%
Fc1ccc(Nc2nccc(-c3c(-c4ccc(Cl)cc4)nn4ncccc34)n2)cc1F [GW829058] | 54% | 18% | 32% | 20% | 31% | 11% | 24% | 13% | 54% | 14% | 20% | 15% | 24% | 4% | 4% | 13% | 32% | 36% | 20% | 29%
CCc1nc(-c2cccc(C)c2)c(-c2ccnc(NC(=O)c3ccccc3)c2)s1 | 44% | 0% | 62% | 1% | 0% | 0% | 0% | 15% | 0% | 64% | 99.1% | 0% | 0% | 0% | 13% | 0% | 0% | 5% | 9% | 17%
Fc1cccc(COc2ccc(Nc3ncnc4cc[nH]c34)cc2Cl)c1 | 17% | 9% | 12% | 0% | 26% | 13% | 34% | 0% | 0% | 16% | 5% | 25% | 1% | 10% | 0% | 0% | 23% | 23% | 23% | 27%
CN1c2ccc(-c3ccc(C(=O)NCCO)cc3)cc2-c2[nH]ncc2S1(=O)=O | 10% | 0% | 0% | 0% | 10% | 5% | 24% | 0% | 41% | 0% | 76% | 33% | 55% | 16% | 0% | 30% | 21% | 17% | 0% | 25%
C[C@H]1CC[C@@H](C(=O)Nc2ccccc2)CN1c1cc(-c2ccc3c(N)n[nH]c3c2)nc(N)n1 [GSK2283293] | 0% | 0% | 0% | 0% | 13% | 0% | 0% | 0% | 19% | 24% | 15% | 0% | 0% | 0% | 0% | 0% | 0% | 4% | 0% | 0%
